A number with no mark means an inactive call. Results filed as inconclusive are left out. Activity calls are given as the source filed them. Unless noted, the call rests on the fitted dose curve.

Assay [1] can be described thus: Nuclear factor erythroid 2-related factor 2/antioxidant responsive element (Nrf2/ARE) small molecule agonists: qHTS cell viability counter screen in human keratinocytes (AID 1919968; active means well fitted curve in the direction sought with a large enough effect in the repeat runs; an effect the other way counts as inactive or inconclusive; further: nearly all actives have a fitted effect of over 55% in size; further: potency means the concentration at half of the fitted maximal effect). In a few lines: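 Parallel cytotoxicity read: KeratinoSens HaCaT cells, compound treatment 23 h, viability by CellTiter-Fluor fluorescence 1 h post-reagent.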
In general terms: In qHTS, concentration-response curves come from the screen itself.

The target in assay [2] is KiSS-1 receptor (Homo sapiens) (UniProt Q969F8). Nature of the assay: Human kisspeptin (KISS1R) small molecule agonists, calcium flux assay in KISS1R-HEK293 cells (AID 1920064; active means well fitted curve in the direction sought with a large enough effect in the repeat runs; an effect the other way counts as inactive or inconclusive). The method in brief:
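Triplicate 15-concentration series were applied to dye-loaded human KISS1R HEK293 cells, and agonist-evoked calcium fluorescence was captured for 3 min.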

Assay [3] is described as follows: G protein-coupled receptor (GPCR) small molecule agonists, calcium flux assay: HEK293 wild type cell line counter screen (AID 1920065). The method in brief:
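Non-specific calcium responders were flagged by adding DMSO-dissolved compounds to dye-loaded cells and reading 480/540 nm fluorescence each second for 3 min; ATP served as positive control.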
On the technique in general: Calcium flux is commonly read through the fluorescence of an indicator in the cells.

The nature of assay [4]: p53 small molecule agonists, cell-based qHTS assay with human liver microsomes: qHTS cell viability counter screen (AID 1963579). Further: nearly all actives have a fitted effect of over 45% in size. Further: potency means the concentration at half of the fitted maximal effect. In a few lines: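 In this multiplexed counter screen, the reporter plates were subsequently treated with CellTiter-Glo so that cell viability, reflected by luminescence, could be recorded for p53RE-bla cells dosed 16 h with compounds under microsomal activation (HLM and NADPH).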

Assay [5] can be described thus: p53 small molecule agonists, cell-based qHTS assay with rat liver microsomes: qHTS cell viability counter screen (AID 1963580). Further: nearly all actives have a fitted effect of over 45% in size. The method in brief:
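Cytotoxicity counter screen: intracellular ATP read by CellTiter-Glo luminescence in the p53 reporter wells. HCT-116 p53RE-bla cells were treated for 16 h at 37 C alongside rat liver microsomes and NADPH, each 0.5 mg/mL final.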

Assay [6] deals with 5-hydroxytryptamine receptor 2A (Homo sapiens) (UniProt P28223). Nature of the assay: 5-hydroxytryptamine receptor 2A (HTR2A) small molecule antagonists, cell-based qHTS assay (AID 1963586). Further: nearly all actives have a fitted effect of over 45% in size. The method in brief:
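CHO cells stably expressing human HTR2A were plated for 18 h at 37 C, then loaded with calcium dye for 1 h. Compounds were preincubated 5 min at room temperature before DOI (4 nM solution) was added. Kinetic fluorescence was read for 3 min.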

Assay [7] has the same target. Nature of the assay: 5-hydroxytryptamine receptor 2A (HTR2A) small molecule agonists, cell-based qHTS assay (AID 1963587). Further: nearly all actives have a fitted effect of over 30% in size. Further: potency means the concentration at half of the fitted maximal effect. In a few lines: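 Kinetic calcium-flux fluorescence (2 min, 1 sec intervals) after compound addition in agonist mode. HTR2A-CHO cells were cultured 18 h, then dye-loaded 1 h at 37 C.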
Assay [8] has as its target Muscarinic acetylcholine receptor M1 (Homo sapiens) (UniProt P11229). Nature of the assay: Cholinergic receptor muscarinic 1 (CHRM1) small molecule antagonists, cell-based qHTS assay (AID 1963588). Further: nearly all actives have a fitted effect of over 40% in size. Further: potency means the concentration at half of the fitted maximal effect. The method in brief:
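Compounds were tested at 15 concentrations in three independent runs. Dye-loaded CHRM1-CHO cells were exposed 5 min at room temperature before stimulation by acetylcholine added at 50nM. Intracellular calcium was read kinetically on FDSS for 3 min.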

Assay [9] has the same target. In words: Cholinergic receptor muscarinic 1 (CHRM1) small molecule agonists, cell-based qHTS assay (AID 1963589). Further: nearly all actives have a fitted effect of over 35% in size. The method in brief:
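qHTS, 15-point titration, 3 independent runs: compounds pin-transferred onto dye-loaded CHRM1-CHO cells (human M1), calcium fluorescence followed every second to detect agonism.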

A short description of assay [10]: cAMP Responsive Elements (CRE) small molecule agonists, cell-based qHTS assay (AID 1963590). The method in brief:
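Quantitative HTS for CRE agonists: HEK 293T CRE-bla cells, overnight plating, 3 h compound incubation at 37 C/5% CO2, then 2 h room-temperature LiveBLAzer B/G FRET substrate loading.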

The nature of assay [11]: cAMP Responsive Elements (CRE) small molecule antagonists, cell-based qHTS assay (AID 1963591; active means well fitted inhibition curve with a large enough effect in the signal ratio in the repeat runs, not every such curve was filed as active; the % refers to the signal ratio). In a few lines: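 Fluorescence intensity from cleaved LiveBLAzer B/G substrate (2 h, room temperature) quantified CRE-bla activity in HEK 293T cells exposed 3 h to compound with 0.25 uM final NKH477.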
The target of assay [12] is Beta-2 adrenergic receptor (Homo sapiens) (UniProt P07550). Nature of the assay: Adrenergic beta2 receptor (ADRB2) small molecule antagonists, cell-based qHTS assay (AID 1963592). Further: series mostly up to about 92 µM; nearly all actives have a fitted effect of over 50% in size. The method in brief:
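Assay format: CHO-ADRB2 cells, 18-20hr seeding at 37C/5% CO2, then compound plus 1nM isoproterenol agonist mix for 0.5hr RT. Homogeneous time-resolved fluorescence cAMP detection after 1hr, expressed as 665/615 nm ratio.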

Assay [13] has as its target D(2) dopamine receptor (Homo sapiens) (UniProt P14416). Nature of the assay: Dopamine D2 receptor (DRD2) small molecule agonists, cell-based qHTS assay (AID 1963594). Further: nearly all actives have a fitted effect of over 35% in size. In a few lines: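 cAMP accumulation in DRD2-HEK293 cells measured by HTRF after 1 h detection; compounds added 10 min before NKH477 (200nM […]) forskolin-analogue stimulation, 30 min at room temperature, with Ro20-1724 present at 0.1 mM final.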

Assay [14] has the same target. Nature of the assay: Dopamine D2 receptor (DRD2) small molecule antagonists, cell-based qHTS assay (AID 1963595; active means well fitted inhibition curve with a large enough effect in the signal ratio in the repeat runs, with a control signal flat; the % refers to the signal ratio). The method in brief: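 In this cell-based antagonist screen, compounds act for 10 min at room temperature before a 30 min challenge with 12 nM quinpirole and 200 nM NKH477. cAMP is quantified by HTRF competition in DRD2-HEK293 cells containing 0.1 mM Ro20-1724.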

Assay [15] can be described thus: p53 small molecule agonists, cell-based qHTS assay with human liver microsomes (AID 1963577).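 Further: p53 response element beta-lactamase reporter cells with liver microsomes plus NADPH.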 The method in brief: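 16 h, 37 C exposure of p53RE-bla cells to compounds with human liver microsomes and NADPH (0.5 mg/mL final each); detection via LiveBLAzer mixture, 2 h dark at room temperature.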
The nature of assay [16]: p53 small molecule agonists, cell-based qHTS assay with rat liver microsomes (AID 1963578). The method in brief:
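With rat liver microsomes and NADPH present (0.5 mg/mL final each), p53RE-bla cells are treated with compound for 16 h at 37 C. LiveBLAzer detection mixture is then applied for 2 h at room temperature in the dark.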

Assay [17] can be described thus: p53 small molecule agonists, cell-based qHTS assay: qHTS cell viability counter screen (AID 1963581). Further: nearly all actives have a fitted effect of over 45% in size. The method in brief: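 Multiplexed with the reporter read, a CellTiter-Glo step (30 min, room temperature) gauges ATP-based viability of HCT-116 p53RE-bla cells after 16 h compound incubation at 37 C.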
Assay [18] is described as follows: p53 small molecule agonists, cell-based qHTS assay (AID 1963582; active means well fitted activation curve with a large enough effect in the signal ratio in the repeat runs, not every such curve was filed as active; the % refers to the signal ratio). The method in brief: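 Beta-lactamase reporter cells (p53RE-bla) treated with compounds for 16 h at 37 C; FRET substrate, 2 h, room temperature; fluorescence intensity.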
The target of assay [19] is Beta-2 adrenergic receptor (Homo sapiens) (UniProt P07550). In words: Adrenergic beta2 receptor (ADRB2) small molecule agonists, cell-based qHTS assay (AID 1963593).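 Further: CHO cells stably overexpressing human ADRB2.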 The method in brief: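 CHO cells stably over-expressing ADRB2 were plated overnight at 37C, then dosed with compounds plus a stimulation mix containing 100uM IBMX and 25uM Ro-20-1724 for 0.5hr at room temperature. cAMP was measured by HTRF competition, 1hr.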
On the % scale 0 is the no-effect control and ±100 the full control effect.

Chain of Beta-2 adrenergic receptor (Homo sapiens) (P07550 whole entry, looked up): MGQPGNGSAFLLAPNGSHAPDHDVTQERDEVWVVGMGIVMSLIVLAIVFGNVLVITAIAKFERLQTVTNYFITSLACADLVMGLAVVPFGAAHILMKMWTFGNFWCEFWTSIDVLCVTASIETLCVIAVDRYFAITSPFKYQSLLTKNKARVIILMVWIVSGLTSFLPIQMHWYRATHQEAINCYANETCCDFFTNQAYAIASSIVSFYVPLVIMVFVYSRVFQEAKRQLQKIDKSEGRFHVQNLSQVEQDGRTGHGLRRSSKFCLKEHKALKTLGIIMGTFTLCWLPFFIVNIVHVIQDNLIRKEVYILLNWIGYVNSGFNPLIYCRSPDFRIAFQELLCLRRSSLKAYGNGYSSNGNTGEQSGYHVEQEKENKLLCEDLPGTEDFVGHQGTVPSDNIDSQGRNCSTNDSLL
Chain of D(2) dopamine receptor (Homo sapiens) (P14416 whole entry, looked up): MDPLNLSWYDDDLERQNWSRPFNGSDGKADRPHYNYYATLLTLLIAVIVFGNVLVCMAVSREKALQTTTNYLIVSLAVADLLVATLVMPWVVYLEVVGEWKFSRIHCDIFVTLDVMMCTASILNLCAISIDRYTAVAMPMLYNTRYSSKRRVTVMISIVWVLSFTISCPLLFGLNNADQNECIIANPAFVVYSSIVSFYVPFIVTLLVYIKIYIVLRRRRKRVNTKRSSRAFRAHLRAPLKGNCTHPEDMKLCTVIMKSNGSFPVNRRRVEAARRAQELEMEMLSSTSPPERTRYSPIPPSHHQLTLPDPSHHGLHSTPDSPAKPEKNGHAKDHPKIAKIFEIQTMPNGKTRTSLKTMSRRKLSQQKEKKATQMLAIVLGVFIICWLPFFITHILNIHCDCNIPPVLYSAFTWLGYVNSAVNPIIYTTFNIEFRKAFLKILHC
Chain of KiSS-1 receptor (Homo sapiens) (Q969F8 whole entry, looked up): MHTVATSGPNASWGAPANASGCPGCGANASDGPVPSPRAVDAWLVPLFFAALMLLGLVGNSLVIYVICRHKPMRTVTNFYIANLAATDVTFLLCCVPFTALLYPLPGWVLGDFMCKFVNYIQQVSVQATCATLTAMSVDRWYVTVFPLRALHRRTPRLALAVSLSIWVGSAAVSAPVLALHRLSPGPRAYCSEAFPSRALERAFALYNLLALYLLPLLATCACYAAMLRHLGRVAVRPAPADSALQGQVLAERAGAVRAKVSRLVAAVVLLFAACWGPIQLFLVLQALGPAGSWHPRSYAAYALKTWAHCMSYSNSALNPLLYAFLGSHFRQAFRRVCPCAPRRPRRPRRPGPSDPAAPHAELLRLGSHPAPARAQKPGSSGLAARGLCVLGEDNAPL
Chain of Muscarinic acetylcholine receptor M1 (Homo sapiens) (P11229 whole entry, looked up): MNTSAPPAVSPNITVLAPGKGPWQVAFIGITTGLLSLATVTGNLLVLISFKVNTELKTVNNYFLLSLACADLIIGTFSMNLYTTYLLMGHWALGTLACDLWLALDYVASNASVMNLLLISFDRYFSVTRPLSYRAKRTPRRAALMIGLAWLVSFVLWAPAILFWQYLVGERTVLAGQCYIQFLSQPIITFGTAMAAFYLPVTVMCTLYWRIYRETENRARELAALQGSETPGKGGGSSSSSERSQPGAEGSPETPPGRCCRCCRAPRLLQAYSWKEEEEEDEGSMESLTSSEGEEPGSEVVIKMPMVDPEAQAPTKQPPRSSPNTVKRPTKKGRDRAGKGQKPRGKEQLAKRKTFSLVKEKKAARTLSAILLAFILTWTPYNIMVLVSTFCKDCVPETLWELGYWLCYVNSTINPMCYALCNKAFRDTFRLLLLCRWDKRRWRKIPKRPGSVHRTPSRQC
Chain of 5-hydroxytryptamine receptor 2A (Homo sapiens) (P28223 whole entry, looked up): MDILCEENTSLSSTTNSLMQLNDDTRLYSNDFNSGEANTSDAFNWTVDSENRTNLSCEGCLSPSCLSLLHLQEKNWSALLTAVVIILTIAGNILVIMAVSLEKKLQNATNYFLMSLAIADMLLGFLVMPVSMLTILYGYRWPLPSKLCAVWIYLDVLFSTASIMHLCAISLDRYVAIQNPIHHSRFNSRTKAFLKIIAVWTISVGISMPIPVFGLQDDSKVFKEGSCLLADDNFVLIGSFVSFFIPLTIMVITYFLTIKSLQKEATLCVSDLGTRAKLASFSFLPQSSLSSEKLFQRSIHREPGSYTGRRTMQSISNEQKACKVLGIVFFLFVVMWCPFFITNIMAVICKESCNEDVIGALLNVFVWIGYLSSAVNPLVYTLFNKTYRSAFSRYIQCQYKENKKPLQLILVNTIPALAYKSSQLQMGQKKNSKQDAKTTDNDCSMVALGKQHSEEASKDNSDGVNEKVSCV

In the case of `Brc1cc(Br)c(Oc2cc(Br)c(Br)cc2Br)cc1Br`, the Potency entry in assay [1], in assay [2], in assay [3], in assay [4], in assay [5] and in assay [6] was “inactive” each time. Moreover, the Potency result in assay [7], in [8], in assay [9], in [10], in assay [11] and in assay [12] was “inactive” each time. The Potency entry in [13] and in assay [14] was “inactive” throughout.

As for `CCCCCCCCCCCCOCCOCCOCCOCCOCCOCCOCCOCCOCCO`, the Potency is 29.8 µM (active) in assay [1] and 9.18 µM (active) in assay [8]. The Potency result in assay [2], in [15], in assay [16], in assay [5], in assay [17] and in assay [18] was “inactive” in each case. Moreover, the Potency entry in assay [7], in [9], in assay [12], in assay [19] and in [14] was “inactive” throughout.

Take `C/C=C1\C(=O)C[C@H]2[C@@H]3CCC4=CC(=O)CC[C@]4(C)[C@H]3CC[C@]12C`: the Potency result in assay [1], in assay [2], in [3], in [4], in assay [5] and in assay [17] was “inactive” in each case. The Potency result in assay [7], in [8], in assay [9], in assay [12], in assay [13] and in assay [14] was “inactive” throughout.

Regarding `COc1cc(C(C)C)c2c(c1)S(=O)(=O)N(COc1cc(=O)n3cccc(OCCN4CCCCC4)c3n1)C2=O`, the values for the activity change, negative = cytotoxicity in assay [1], in [5] and in [17] were -10.3% [at 19 µM], -0.988% [at 13.5 µM] and -1.9% [at 13.5 µM], respectively. Also, the activation was -3.13% [at 15.8 µM] in assay [2], -1.78% [at 15.9 µM] in [7], -0.958% [at 15.8 µM] in assay [9] and -15.5% [at 19 µM] in [13]. Besides, the activity, negative = inhibition was 4.6% [at 12.7 µM] in [6] and -3.39% [at 12.6 µM] in [8]. In addition, the activity change, negative = inhibition in [12] is 1.57% [at 19 µM].

`CC/C(=C(/c1ccc(O)cc1)c1ccc(OCCN(C)C)cc1)c1ccccc1`: the Potency was 18 µM (active) in [1], 26.9 µM (active) in assay [4], 28.8 µM (active) in assay [7] and 13.9 µM (active) in assay [8]. Also, the Potency entry in assay [2], in assay [3] and in assay [13] was “inactive” throughout.

In the case of `C[C@@H](NCCCc1cccc(C(F)(F)F)c1)c1cccc2ccccc12`, the Potency is 29.8 µM (active) in assay [1] and 23.9 µM (active) in assay [7]. Besides, the Potency result in assay [3], in assay [15], in assay [16], in [4], in [5] and in assay [18] was “inactive” in each case. Moreover, the Potency result in [8] and in assay [13] was “inactive” throughout.

Turning to `Cc1cc(C)c(N)cc1C`, the Potency entry in assay [1], in assay [2], in assay [3], in assay [4], in [5] and in assay [6] was “inactive” each time. In addition, the Potency result in assay [7], in assay [8], in [9], in [10], in [11] and in [12] was “inactive” each time. In addition, the Potency result in assay [13] and in [14] was “inactive” throughout.

Turning to `Cc1ccccc1OCC(=O)O`, the Potency result in assay [1], in assay [2], in assay [3], in [4], in [5] and in [17] was “inactive” throughout. The Potency result in assay [6], in assay [7], in [8], in assay [10], in [11] and in assay [12] was “inactive” in each case. In addition, the Potency entry in [13] and in [14] was “inactive” throughout.

As for `Cc1ccccc1N=C(N)Nc1ccccc1C`, the Potency result in assay [1], in assay [2], in assay [4], in assay [5], in [17] and in [6] was “inactive” throughout. For the same molecule, the Potency entry in assay [7], in assay [9], in assay [10], in [11] and in assay [12] was “inactive” throughout. In addition, in [8], the Potency was 7.35 µM (active).

With `CN(C)C(=O)NC1(c2ccccc2)CCN(CC[C@@]2(c3ccc(F)c(F)c3)CN(C(=O)c3ccccc3)CCO2)CC1`, the Potency result in assay [1], in [3], in assay [16], in [4], in assay [5] and in assay [17] was “inactive” each time. Besides, the Potency result in assay [18], in assay [7], in assay [9], in [12], in [19] and in [13] was “inactive” each time.

The values above are taken from PubChem BioAssay (Tox21).
